# Test results reported in PubChem BioAssay (Tox21).
# Values joined by “and” are separate entries in the source; they are usually repeats but may differ in a detail not shown here. Equal values may be shown once. Results filed as inconclusive are left out. Where a call stands in place of a potency, no number is given. Some compounds were tested as several samples or in several runs, with calls that do not always agree. Active and inactive are the calls of the source. Unless noted, the call rests on the fitted dose curve; in most records, active means well fitted curve in the direction sought with a large enough effect in the repeat runs; inconclusive means weak or mixed curves; inactive means no such curve, though single readings can be large; an effect the other way counts as inactive or inconclusive.
# Tests used:
# [1] = Human pregnane X receptor (PXR) small molecule agonists, qHTS cell viability counter screen (AID 1346977); further: nearly all actives have a fitted effect of over 50% in size; further: potency means the concentration at half of the fitted maximal effect
# Procedure, shortened: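 Fluorescence read-out (CellTiter-Fluor) of viability in PXR-Luc HepG2 cells, multiplexed with the luciferase agonist read. Compounds in DMSO added after 5hr plating; 24hr total exposure at 37C, 5% CO2.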
# [2] = Caspase-3/7 induction in HepG2 cells by small molecules, qHTS assay (AID 1346978); further: nearly all actives have a fitted effect of over 15% in size; further: potency means the concentration at half of the fitted maximal effect
# Procedure, shortened: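 Wild-type HepG2 cells (2,000/well) were settled 5 h at 37 C, 5% CO2, then exposed to compounds in DMSO for 17 h. Caspase-3/7 activity was read by luminescence 30 min after adding Caspase-Glo 3/7 reagent at room temperature.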
# [3] = Caspase-3/7 induction in CHO-K1 cells by small molecules, qHTS cell viability counter screen (AID 1346979); further: nearly all actives have a fitted effect of over 35% in size; further: potency means the concentration at half of the fitted maximal effect
# Procedure, shortened: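 CHO-K1 wt, 1,500 cells/well; 5hr pre-incubation 37C/5% CO2; compound pin transfer (DMSO); 16hr exposure; CellTiter-Fluor added, 1hr, fluorescence read.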
# [4] = Caspase-3/7 induction in HepG2 cells by small molecules, qHTS cell viability counter screen (AID 1346981); further: nearly all actives have a fitted effect of over 30% in size; further: potency means the concentration at half of the fitted maximal effect
# Procedure, shortened: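 The parent HepG2 line is plated at 2,000 cells per well and rested 5 hr before compound pinning from DMSO stocks. Following a 16-hr treatment at 37 C, a fluorogenic live-cell substrate (CellTiter-Fluor) reports viability after 1 hr.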
# [5] = molecular target: Nuclear receptor subfamily 1 group I member 2 (Homo sapiens) (UniProt O75469); assay: Human pregnane X receptor (PXR) small molecule agonists, qHTS assay (AID 1346982); further: nearly all actives have a fitted effect of over 35% in size; further: potency means the concentration at half of the fitted maximal effect
# Procedure, shortened: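 After plating in 5% charcoal-stripped FBS and a 5 hr rest, PXR-Luc HepG2 cells received compounds in DMSO. Following 24 hr at 37 C, ONE-Glo was added and light output read.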
# [6] = molecular target: Acetylcholinesterase (Homo sapiens) (UniProt P22303); assay: Acetylcholinesterase (AChE) small molecule antagonists: colormetric cell-based qHTS assay (AID 1347395; calls by dose curve; further: nearly all actives have a fitted effect of over 30% in size)
# Procedure, shortened: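 SH-SY5Y cells; cpd 30 min 37 C; + DTNB/acetylthiocholine, 90 min 37 C; colorimetric thiocholine read; qHTS.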
# [7] = molecular target: Acetylcholinesterase (Homo sapiens) (UniProt P22303); assay: Acetylcholinesterase (AChE) small molecule antagonists: enzyme-based qHTS assay (AID 1347397; calls by dose curve; further: nearly all actives have a fitted effect of over 55% in size); conditions: Potency: AChE enzyme activity inhibition; outcome: AChE enzyme activity inhibition
# Procedure, shortened: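 Tox21 library chemicals are tested in qHTS format against recombinant human AChE. The enzyme, dispensed at 50 mU/mL, sits with compound for 30 min at room temperature. A DTNB–acetylthiocholine cocktail follows, and colour is read after 10 min.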
# [8] = molecular target: Acetylcholinesterase (Homo sapiens) (UniProt P22303); assay: Acetylcholinesterase (AChE) small molecule antagonists: fluorescence cell-based qHTS assay (AID 1347398; calls by dose curve; further: nearly all actives have a fitted effect of over 50% in size); conditions: Potency: AChE activity; outcome: AChE activity
# Procedure, shortened: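 Cellular AChE inhibition: SH-SY5Y cells treated with test chemical for 30 min at 37 C, then acetylthiocholine hydrolysis followed over 40 min at room temperature via thiocholine-reactive Thiolite Green fluorescence (490/520 nm).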
# [9] = molecular target: Acetylcholinesterase (Homo sapiens) (UniProt P22303); assay: Acetylcholinesterase (AChE) small molecule antagonists: enzyme-based qHTS assay with human liver microsomes (AID 1347399; calls by dose curve; further: nearly all actives have a fitted effect of over 60% in size); conditions: Potency: qHTS inhibition; outcome: qHTS inhibition
# Procedure, shortened: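 Recombinant human AChE (50 mU/mL in the enzyme mix) and human liver microsomes (0.25 mg/mL final) were preincubated with compound and NADPH (0.25 mg/mL final) for 30 min at 37 C. Acetylthiocholine/DTNB was then added; thiocholine was read colorimetrically after 10 min at room temperature.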
# [10] = molecular target: Cytochrome P450 2D6 (Homo sapiens) (UniProt P10635); assay: Cytochrome P450 Family 2 Subfamily D Member 6 (CYP2D6) small molecule antagonists: luciferase reporter qHTS assay (AID 1671196); further: nearly all actives have a fitted effect of over 50% in size; further: potency means the concentration at half of the fitted maximal effect
# Procedure, shortened: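 Quantitative HTS of Tox21 chemicals against CYP2D6 using a luminescent proluciferin substrate. After NADPH addition, 1 h room-temperature reaction; luminescence recorded 20 min post detection reagent.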
# [11] = molecular target: Cytochrome P450 2C19 (Homo sapiens) (UniProt P33261); assay: Cytochrome P450 Family 2 Subfamily C Member 19 (CYP2C19) small molecule antagonists: luciferase reporter qHTS assay (AID 1671197); further: nearly all actives have a fitted effect of over 65% in size; further: potency means the concentration at half of the fitted maximal effect
# Procedure, shortened: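 Relative luminescence units recorded 20 min after the detection reagent stopped a 1 h, 37C CYP2C19 reaction on proluciferin substrate, which was started by NADPH regeneration following 10 min room-temperature compound preincubation; ketoconazole positive control.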
# [12] = molecular target: Cytochrome P450 2C9 (Homo sapiens) (UniProt P11712); assay: Cytochrome P450 Family 2 Subfamily C Member 9 (CYP2C9) small molecule antagonists: luciferase reporter qHTS assay (AID 1671198); further: nearly all actives have a fitted effect of over 50% in size; further: potency means the concentration at half of the fitted maximal effect
# Procedure, shortened: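 CYP2C9 activity was measured with a P450-Glo proluciferin substrate. Enzyme–substrate mix was held with compound for 10 min at room temperature, then NADPH regeneration solution was added for 1 h at 37C. Luciferin product was read as luminescence.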
# [13] = molecular target: Cytochrome P450 1A2 (Homo sapiens) (UniProt P05177); assay: Cytochrome P450 Family 1 Subfamily A Member 2 (CYP1A2) small molecule antagonists: luciferase reporter qHTS assay (AID 1671199); further: nearly all actives have a fitted effect of over 50% in size; further: potency means the concentration at half of the fitted maximal effect
# Procedure, shortened: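 Quantitative high-throughput format using the P450-Glo CYP1A2 system. Reaction initiated by NADPH regeneration solution, 1 h at room temperature, then stopped with detection reagent; luminescence measured 20 min later.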
# [14] = molecular target: Voltage-gated inwardly rectifying potassium channel KCNH2 (Homo sapiens) (UniProt Q12809); assay: Human Ether-a-go-go-Related Gene (hERG) channel small molecule antagonists: fluorescence cell-based qHTS assay (AID 1671200); further: nearly all actives have a fitted effect of over 50% in size; further: potency means the concentration at half of the fitted maximal effect
# Procedure, shortened: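 Read-out: thallium influx as a surrogate for potassium, tracked as fluorescence (480 nm ex/540 nm em) every second for 2 min after Stimulus Buffer addition in dye-loaded hERG-U2OS cells.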
# [15] = molecular target: Cytochrome P450 3A4 (Homo sapiens) (UniProt P08684); assay: Cytochrome P450 Family 3 Subfamily A Member 4 (CYP3A4) small molecule antagonists: luciferase reporter qHTS assay (AID 1671201); further: nearly all actives have a fitted effect of over 50% in size; further: potency means the concentration at half of the fitted maximal effect
# Procedure, shortened: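 Luminescent readout (RLU) proportional to CYP3A4 activity, from luciferin generated off a proluciferin substrate. Enzyme–substrate mix plus compound 10 min at room temp, NADPH regeneration 1 h, detection reagent 20 min.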
# [16] = Caspase-3/7 induction in CHO-K1 cells by small molecules, qHTS assay (AID 1346980); further: nearly all actives have a fitted effect of over 15% in size
# Procedure, shortened: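 Wild-type cells were seeded at 1,500 per well and settled 5 hr at 37 C, 5% CO2, then exposed to DMSO-dissolved compounds for 17 hr. Caspase-Glo 3/7 reagent was added, and luminescence was read after 30min at room temperature.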
# [17] = molecular target: Nuclear receptor subfamily 1 group I member 2 (Rattus norvegicus) (UniProt Q9R1A7); assay: Rat pregnane X receptor (rPXR) activation by small molecules, qHTS assay (AID 1346983); conditions: rPXR luciferase reporter cells, One-Glo luminescence, 24 h; stronger effect = higher value; further: nearly all actives have a fitted effect of over 20% in size
# Procedure, shortened: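 Cell-based rPXR luciferase reporter assay, 2,000 cells per well, rested 5hr at 37 C before compound addition in DMSO, then 24 hr at 37 C. One-Glo reagent was added and luminescence read after 30 min at room temperature.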
# [18] = molecular target: Nuclear receptor subfamily 1 group I member 2 (Homo sapiens) (UniProt O75469); assay: CYP3A4 induction through human pregnane X receptor (PXR) by small molecules, qHTS assay (AID 1346984); further: nearly all actives have a fitted effect of over 40% in size
# Procedure, shortened: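 Human PXR activation is tracked via CYP3A4 promoter-luciferase in DPX-2 (HepG2) cells. Compounds treat cells for 24hr at 37C, and luminescence is read after One-Glo.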
# [19] = molecular target: Nuclear receptor subfamily 1 group I member 2 (Homo sapiens) (UniProt O75469); assay: Human pregnane X receptor (PXR) activation by small molecules, qHTS assay (AID 1346985); further: nearly all actives have a fitted effect of over 40% in size
# Procedure, shortened: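 DPX-2 cells (HepG2 co-transfected with a PXR response element and a CYP3A4-promoter luciferase construct) were seeded at 2,000 per well, rested 5 hr at 37C, then exposed to DMSO-dissolved compounds for 24 hr. Activation was read as luciferase luminescence.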
# Chain of Cytochrome P450 3A4 (Homo sapiens) (P08684 whole entry, looked up): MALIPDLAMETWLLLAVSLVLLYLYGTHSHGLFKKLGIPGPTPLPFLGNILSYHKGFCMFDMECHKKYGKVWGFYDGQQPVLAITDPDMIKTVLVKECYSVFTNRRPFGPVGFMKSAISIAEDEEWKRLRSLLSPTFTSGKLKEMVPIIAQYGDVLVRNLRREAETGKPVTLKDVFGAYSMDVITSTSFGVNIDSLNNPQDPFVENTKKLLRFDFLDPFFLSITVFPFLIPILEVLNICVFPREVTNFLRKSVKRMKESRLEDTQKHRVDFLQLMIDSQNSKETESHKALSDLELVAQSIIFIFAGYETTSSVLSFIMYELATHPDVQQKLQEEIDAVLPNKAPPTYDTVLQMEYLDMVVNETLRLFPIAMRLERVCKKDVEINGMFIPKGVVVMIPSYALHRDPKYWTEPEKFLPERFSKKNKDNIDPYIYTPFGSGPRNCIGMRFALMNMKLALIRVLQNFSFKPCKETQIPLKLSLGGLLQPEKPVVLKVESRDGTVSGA
# Chain of Cytochrome P450 2C9 (Homo sapiens) (P11712 whole entry, looked up): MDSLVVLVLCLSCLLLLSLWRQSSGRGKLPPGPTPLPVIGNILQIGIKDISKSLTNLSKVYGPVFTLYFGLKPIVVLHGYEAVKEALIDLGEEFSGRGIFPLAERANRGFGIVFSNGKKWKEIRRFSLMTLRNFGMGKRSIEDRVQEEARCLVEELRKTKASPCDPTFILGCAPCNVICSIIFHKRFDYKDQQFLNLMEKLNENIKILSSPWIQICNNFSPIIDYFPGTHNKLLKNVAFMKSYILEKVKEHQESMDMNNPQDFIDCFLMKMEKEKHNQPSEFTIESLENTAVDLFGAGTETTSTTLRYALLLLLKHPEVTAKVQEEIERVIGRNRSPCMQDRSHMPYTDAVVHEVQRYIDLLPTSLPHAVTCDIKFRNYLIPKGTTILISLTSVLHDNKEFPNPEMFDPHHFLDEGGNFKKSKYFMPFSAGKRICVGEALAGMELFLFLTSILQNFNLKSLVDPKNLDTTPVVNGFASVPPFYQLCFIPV
# Chain of Nuclear receptor subfamily 1 group I member 2 (Rattus norvegicus) (Q9R1A7 whole entry, looked up): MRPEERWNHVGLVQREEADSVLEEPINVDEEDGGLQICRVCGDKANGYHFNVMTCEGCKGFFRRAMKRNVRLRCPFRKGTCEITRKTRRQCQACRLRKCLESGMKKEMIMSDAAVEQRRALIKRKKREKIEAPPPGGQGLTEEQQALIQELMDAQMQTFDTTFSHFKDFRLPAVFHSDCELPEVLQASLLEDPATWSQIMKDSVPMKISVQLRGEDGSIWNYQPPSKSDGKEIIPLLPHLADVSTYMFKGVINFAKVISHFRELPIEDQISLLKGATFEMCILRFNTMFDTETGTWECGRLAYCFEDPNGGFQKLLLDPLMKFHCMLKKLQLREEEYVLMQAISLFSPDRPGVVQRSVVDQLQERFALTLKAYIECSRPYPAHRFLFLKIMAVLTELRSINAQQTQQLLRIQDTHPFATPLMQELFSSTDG
# Chain of Cytochrome P450 2D6 (Homo sapiens) (P10635 whole entry, looked up): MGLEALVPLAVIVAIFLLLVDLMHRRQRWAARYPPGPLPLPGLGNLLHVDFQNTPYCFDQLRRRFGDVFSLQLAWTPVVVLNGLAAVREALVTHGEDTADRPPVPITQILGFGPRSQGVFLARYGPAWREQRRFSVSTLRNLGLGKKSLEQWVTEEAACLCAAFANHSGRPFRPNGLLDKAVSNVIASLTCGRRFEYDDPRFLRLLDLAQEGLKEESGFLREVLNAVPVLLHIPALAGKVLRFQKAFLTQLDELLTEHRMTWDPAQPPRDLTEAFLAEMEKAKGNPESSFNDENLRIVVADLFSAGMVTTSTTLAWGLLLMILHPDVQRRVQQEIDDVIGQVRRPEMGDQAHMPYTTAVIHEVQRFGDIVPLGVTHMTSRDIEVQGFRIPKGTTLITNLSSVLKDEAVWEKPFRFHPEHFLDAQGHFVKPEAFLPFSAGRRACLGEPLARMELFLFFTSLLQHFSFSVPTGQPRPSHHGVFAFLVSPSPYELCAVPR
# Chain of Cytochrome P450 1A2 (Homo sapiens) (P05177 whole entry, looked up): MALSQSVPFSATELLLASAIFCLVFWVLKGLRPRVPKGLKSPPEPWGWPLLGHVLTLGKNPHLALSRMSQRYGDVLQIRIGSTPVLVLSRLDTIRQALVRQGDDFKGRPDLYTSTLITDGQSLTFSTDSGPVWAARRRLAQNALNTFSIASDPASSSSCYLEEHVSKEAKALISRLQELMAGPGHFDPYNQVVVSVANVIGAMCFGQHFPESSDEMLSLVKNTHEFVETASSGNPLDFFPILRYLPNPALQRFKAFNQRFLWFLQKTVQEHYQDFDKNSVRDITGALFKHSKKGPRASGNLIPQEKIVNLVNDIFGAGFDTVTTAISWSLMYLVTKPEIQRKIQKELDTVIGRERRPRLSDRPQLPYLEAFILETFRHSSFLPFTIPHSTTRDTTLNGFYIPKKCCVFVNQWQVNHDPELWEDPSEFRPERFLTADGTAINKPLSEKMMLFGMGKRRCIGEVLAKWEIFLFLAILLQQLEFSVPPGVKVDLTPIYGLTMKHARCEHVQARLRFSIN
# Chain of Voltage-gated inwardly rectifying potassium channel KCNH2 (Homo sapiens) (Q12809 whole entry, looked up): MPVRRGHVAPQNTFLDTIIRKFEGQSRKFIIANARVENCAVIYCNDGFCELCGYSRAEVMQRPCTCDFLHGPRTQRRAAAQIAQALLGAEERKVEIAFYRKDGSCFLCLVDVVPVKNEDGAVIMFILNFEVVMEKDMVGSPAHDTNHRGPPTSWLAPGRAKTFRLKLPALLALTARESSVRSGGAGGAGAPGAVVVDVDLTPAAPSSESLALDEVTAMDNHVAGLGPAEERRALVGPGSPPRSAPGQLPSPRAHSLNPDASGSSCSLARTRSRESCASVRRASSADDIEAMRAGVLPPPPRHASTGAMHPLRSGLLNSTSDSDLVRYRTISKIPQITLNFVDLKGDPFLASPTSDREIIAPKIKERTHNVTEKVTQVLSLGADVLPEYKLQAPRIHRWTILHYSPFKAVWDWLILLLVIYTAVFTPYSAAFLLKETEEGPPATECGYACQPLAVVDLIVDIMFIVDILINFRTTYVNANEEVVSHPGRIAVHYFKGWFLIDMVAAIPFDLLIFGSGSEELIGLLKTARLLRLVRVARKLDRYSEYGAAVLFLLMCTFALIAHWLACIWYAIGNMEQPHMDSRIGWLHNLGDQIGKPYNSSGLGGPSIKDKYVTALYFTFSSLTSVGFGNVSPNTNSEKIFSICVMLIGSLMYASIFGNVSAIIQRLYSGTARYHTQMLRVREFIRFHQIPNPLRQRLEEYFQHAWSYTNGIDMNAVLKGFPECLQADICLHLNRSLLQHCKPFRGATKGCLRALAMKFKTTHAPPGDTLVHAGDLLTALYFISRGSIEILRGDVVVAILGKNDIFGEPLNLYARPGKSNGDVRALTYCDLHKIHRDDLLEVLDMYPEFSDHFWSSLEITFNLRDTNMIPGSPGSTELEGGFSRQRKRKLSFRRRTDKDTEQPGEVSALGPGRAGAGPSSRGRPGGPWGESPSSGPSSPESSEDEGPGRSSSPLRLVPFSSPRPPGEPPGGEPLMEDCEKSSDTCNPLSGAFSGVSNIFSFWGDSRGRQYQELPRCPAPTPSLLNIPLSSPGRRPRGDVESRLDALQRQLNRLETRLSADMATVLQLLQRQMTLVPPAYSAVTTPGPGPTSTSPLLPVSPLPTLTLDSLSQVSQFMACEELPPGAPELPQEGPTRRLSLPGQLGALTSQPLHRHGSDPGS
# Chain of Cytochrome P450 2C19 (Homo sapiens) (P33261 whole entry, looked up): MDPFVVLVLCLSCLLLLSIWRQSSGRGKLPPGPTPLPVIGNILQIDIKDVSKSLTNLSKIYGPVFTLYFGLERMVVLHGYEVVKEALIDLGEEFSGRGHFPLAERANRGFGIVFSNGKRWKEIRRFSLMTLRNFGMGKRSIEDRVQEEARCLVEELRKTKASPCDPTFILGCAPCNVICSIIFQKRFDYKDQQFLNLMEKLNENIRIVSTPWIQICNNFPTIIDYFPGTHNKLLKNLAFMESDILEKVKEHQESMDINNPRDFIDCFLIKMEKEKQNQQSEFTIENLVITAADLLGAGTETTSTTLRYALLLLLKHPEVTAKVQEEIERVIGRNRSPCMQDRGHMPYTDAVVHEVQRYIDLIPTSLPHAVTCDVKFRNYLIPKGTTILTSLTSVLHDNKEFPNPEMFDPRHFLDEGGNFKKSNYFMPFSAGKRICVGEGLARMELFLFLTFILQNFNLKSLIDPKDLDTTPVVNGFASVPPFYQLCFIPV
# Chain of Acetylcholinesterase (Homo sapiens) (P22303 whole entry, looked up): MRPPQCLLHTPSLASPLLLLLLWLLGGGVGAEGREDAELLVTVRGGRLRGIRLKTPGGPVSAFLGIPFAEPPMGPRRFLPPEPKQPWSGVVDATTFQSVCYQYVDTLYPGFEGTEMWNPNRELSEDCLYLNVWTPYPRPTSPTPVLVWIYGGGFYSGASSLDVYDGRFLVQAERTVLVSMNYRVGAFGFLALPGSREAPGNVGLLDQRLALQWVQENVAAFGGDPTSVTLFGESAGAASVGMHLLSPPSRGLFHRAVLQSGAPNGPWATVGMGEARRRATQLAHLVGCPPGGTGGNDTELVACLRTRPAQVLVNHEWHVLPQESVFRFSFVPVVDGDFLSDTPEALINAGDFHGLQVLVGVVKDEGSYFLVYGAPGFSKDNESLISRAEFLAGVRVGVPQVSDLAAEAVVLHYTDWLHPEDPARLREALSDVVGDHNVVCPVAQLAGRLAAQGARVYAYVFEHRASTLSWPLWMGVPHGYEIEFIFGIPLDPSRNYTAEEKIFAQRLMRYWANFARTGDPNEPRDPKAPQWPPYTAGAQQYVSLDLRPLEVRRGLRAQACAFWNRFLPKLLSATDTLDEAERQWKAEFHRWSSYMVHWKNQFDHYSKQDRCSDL
SMILES,Potency [1],Potency [2],Potency [3],Potency [4],Potency [5],Potency [6],Potency [7],Potency [8],Potency [9],Potency [10],Potency [11],Potency [12],Potency [13],Potency [14],Potency [15],Potency [16],max activation [17],outcome [18],Potency [19]
CCC(C)(C)c1ccc(O)c(C(C)(C)CC)c1,30.6 µM (active),21.7 µM (active),48 µM (active) and 27.3 µM (active),inactive,27 µM (active) and inactive,inactive,inactive,inactive,inactive,35.2 µM (active) and 31.7 µM (active),4.97 µM (active) and 1.78 µM (active),4.43 µM (active) and 5.64 µM (active),19.8 µM (active) and 31.7 µM (active),,,,,,
CC(C)CCCCCCCOC(=O)c1ccccc1C(=O)OCCCCCCCC(C)C,inactive,inactive,inactive,inactive,inactive,inactive,inactive,inactive,inactive,inactive,inactive,,inactive,inactive,inactive,,,,
N#CC1(N=NC2(C#N)CCCCC2)CCCCC1,inactive,inactive,inactive,inactive,,inactive,inactive,inactive,,,5.03 µM (active),11.2 µM (active),inactive,38.9 µM (active),11.2 µM (active),inactive,,,
CN(C1CCCCC1)C1CCCCC1,inactive,inactive,inactive,inactive,,inactive,inactive,inactive,,3.17 µM (active),inactive,,inactive,inactive,inactive,inactive,,,
Cc1ccc2c(C)cccc2c1,inactive,inactive,inactive,inactive,inactive,inactive,inactive,inactive,inactive,inactive,inactive,inactive,inactive,inactive,inactive,,,,
[Cl-].[Cl-].[Hg+2],7.08 µM (active) and 6.11 µM (active),inactive,483 nM (active) and 2.43 µM (active),27.2 µM (active) and 54.5 µM (active),,,,,,,,,,38.7 µM (active) and 6.92 µM (active),,,-4.43% (inactive),,
Cc1ccc(N)c(C)c1,inactive,inactive,inactive,inactive,,,,,,inactive and 896 nM (active),39.5 µM (active) and 7.12 µM (active),35.7 µM (active),11.1 µM (active) and 2.83 µM (active),inactive,40 µM (active),inactive,,,
CCC1(CCC(C)C)C(=O)NC(=O)NC1=O,inactive,inactive,inactive,inactive,inactive,inactive,inactive,inactive,,,,,,inactive,,,,,
COC1CC(=C(c2cccs2)c2cccs2)C[N+](C)(C)C1 (centres undefined),inactive,inactive,inactive,inactive,inactive,inactive,inactive,inactive,inactive,0.309 µM (active),inactive,inactive,inactive,,inactive,,-1.69% (inactive),inactive,inactive
CCOP(=O)(SC(C)CC)N1CCSC1=O (centres undefined),inactive,inactive,inactive,inactive,,inactive,inactive,inactive,inactive,inactive,79.6 µM (active),63.3 µM (active),35.6 µM (active),inactive,,,,,
C1CCNCC1,inactive,inactive,inactive,inactive,,inactive,inactive,inactive,,inactive,inactive,inactive,36.8 µM (active),inactive,inactive,inactive,,,
CC1(C)[C@H](C(=O)O[C@H](C#N)c2cccc(Oc3ccccc3)c2)[C@@H]1C=C(Br)Br,inactive,inactive,inactive,inactive,,,,,,inactive,5.87 µM (active) and 7.1 µM (active),1.86 µM (active) and 3.99 µM (active),inactive,inactive,inactive,inactive,,,
CN(C)N,inactive,inactive,inactive,inactive,inactive,inactive,inactive,inactive,inactive,inactive,,inactive,35.6 µM (active),inactive,inactive,,,,
CN1CC[C@]23c4c5ccc(O)c4O[C@H]2[C@@H](O)C=C[C@H]3[C@H]1C5,inactive,inactive,inactive,inactive,,,inactive,,,,,,,,,inactive,,,
CCC[N+](CCC)(CCC)CCC,inactive,inactive,inactive,inactive,inactive,,inactive,inactive,inactive,,,inactive,,,,,,,
CCCCC(CC)CO[N+](=O)[O-] (centres undefined),inactive,inactive,inactive,inactive,inactive,inactive,inactive,inactive,,inactive,inactive,inactive,inactive,inactive,inactive,,,,
CC(C)(C)OOC(C)(C)CCC(C)(C)OOC(C)(C)C,inactive,inactive,inactive,inactive,inactive,inactive,inactive,inactive,inactive,inactive,inactive,,inactive,inactive,inactive,,,,
c1ccc2sc(SNC3CCCCC3)nc2c1,inactive,inactive,inactive,inactive,60.4 µM (active) and 48.6 µM (active),inactive,inactive,inactive,inactive,19.8 µM (active) and 35.6 µM (active),31.4 µM (active) and 22.4 µM (active),31.4 µM (active) and 17.8 µM (active),55.8 µM (active) and 35.6 µM (active),inactive,inactive,,11.8% (inactive),inactive,inactive
